Data: the supplement of paper PMC11732987, “Enantioselective OTUD7B fragment discovery through chemoproteomics screening and high-throughput optimisation” (Communications Chemistry, 2025)

What was measured:
Experiment in all cases: log2 ratio of Biotin-Ahx-Ub-VS probe labelling (fragment/DMSO); higher = less target engagement (more negative = stronger competition), active = hit call of the paper (q ≤ 0.05, log2 ratio ≤ -1)
Settings in all cases: compound concentration: 200 uM; treatment time: 3 h
USP42 = molecular target: T1, USP42 (UniProt Q9H9J4)
T1 sequence (whole entry): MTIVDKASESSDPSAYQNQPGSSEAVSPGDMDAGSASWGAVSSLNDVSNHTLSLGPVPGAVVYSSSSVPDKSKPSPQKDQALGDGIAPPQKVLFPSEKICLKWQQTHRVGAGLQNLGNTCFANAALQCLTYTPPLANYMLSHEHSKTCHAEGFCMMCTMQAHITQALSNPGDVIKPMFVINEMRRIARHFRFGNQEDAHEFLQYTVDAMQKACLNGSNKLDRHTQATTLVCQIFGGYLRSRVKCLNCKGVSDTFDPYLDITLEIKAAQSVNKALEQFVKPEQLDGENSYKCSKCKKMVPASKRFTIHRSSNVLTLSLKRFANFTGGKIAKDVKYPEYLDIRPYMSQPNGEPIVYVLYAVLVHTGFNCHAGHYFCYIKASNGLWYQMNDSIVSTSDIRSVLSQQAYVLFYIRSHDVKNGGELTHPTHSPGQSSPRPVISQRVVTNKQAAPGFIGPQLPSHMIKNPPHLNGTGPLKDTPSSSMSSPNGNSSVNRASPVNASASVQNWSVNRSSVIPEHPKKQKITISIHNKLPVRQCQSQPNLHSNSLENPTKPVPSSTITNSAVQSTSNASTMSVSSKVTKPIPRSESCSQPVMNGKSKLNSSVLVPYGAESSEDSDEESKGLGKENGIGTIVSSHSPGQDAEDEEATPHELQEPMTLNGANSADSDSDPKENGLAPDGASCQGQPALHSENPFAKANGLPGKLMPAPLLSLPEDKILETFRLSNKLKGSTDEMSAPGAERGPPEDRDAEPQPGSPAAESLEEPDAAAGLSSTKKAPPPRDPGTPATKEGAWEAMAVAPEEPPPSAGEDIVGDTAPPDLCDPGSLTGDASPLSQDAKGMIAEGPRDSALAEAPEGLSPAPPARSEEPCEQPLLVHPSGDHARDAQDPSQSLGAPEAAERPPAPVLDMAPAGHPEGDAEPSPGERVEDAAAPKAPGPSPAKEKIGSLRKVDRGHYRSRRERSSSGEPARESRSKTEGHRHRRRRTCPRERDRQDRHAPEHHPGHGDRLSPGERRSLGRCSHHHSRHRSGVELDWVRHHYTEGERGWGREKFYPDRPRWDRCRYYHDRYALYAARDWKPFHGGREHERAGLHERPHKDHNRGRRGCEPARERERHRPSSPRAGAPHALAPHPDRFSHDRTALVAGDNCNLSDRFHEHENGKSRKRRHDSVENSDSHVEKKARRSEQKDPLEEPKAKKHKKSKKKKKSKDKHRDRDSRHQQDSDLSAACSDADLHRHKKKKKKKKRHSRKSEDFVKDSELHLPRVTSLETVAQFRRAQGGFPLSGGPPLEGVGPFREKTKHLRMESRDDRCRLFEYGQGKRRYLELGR
Procedure, shortened: (§1)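 Each value is an average log2 ratio of fragment to vehicle, tested by unpaired t-test. The underlying Spectronaut label-free quantities were global-median-normalised, and only proteins with ≥2 unique peptides were included. Triplicate HEK293T lysate samples (495 µg) were exposed to fragment at 200 µM or vehicle for 3 h, then to Biotin-Ahx-Ub-VS at 0.5 µM final for 1 h, before NeutrAvidin enrichment of labelled DUBs, LysC and trypsin digestion, and diaPASEF LC-MS/MS.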

USP46 = USP46 (UniProt P62068)
Procedure, shortened: as §1

USP47 = molecular target: T2, USP47 (UniProt Q96K76)
T2 sequence (whole entry): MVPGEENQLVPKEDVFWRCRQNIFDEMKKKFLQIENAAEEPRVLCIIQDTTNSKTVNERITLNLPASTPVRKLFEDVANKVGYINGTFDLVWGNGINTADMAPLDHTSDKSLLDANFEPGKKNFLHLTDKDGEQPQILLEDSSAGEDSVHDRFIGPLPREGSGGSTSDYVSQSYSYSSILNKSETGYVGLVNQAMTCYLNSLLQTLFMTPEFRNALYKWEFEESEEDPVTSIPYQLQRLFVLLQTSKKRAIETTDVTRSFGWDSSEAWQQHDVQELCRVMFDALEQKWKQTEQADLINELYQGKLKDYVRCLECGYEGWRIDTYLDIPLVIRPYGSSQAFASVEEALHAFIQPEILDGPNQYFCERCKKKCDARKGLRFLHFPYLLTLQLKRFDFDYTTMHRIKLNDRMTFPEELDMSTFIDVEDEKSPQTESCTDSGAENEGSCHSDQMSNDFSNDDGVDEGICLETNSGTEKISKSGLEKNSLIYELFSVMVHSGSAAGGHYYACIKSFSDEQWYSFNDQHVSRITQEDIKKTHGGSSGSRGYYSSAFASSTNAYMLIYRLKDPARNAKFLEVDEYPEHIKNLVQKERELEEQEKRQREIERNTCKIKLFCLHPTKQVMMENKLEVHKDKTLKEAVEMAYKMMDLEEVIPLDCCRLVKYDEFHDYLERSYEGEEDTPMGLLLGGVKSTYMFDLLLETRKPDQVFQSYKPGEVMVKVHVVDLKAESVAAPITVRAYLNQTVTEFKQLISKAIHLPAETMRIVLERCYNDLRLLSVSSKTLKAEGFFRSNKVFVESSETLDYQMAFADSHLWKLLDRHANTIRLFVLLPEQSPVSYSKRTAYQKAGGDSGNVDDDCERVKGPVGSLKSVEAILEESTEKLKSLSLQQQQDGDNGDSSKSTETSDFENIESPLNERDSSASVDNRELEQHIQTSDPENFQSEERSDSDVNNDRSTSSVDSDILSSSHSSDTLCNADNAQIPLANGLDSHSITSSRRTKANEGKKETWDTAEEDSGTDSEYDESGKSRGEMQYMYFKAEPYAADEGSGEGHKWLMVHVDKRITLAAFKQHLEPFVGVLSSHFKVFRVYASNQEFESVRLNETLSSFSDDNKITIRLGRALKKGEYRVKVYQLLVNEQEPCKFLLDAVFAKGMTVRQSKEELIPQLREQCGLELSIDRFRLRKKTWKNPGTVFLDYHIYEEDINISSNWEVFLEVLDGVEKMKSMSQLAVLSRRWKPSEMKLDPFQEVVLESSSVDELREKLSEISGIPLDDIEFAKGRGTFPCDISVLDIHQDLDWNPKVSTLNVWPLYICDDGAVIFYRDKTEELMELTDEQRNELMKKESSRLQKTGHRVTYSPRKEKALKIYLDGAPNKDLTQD
Procedure, shortened: as §1

USP48 = molecular target: T3, USP48 (UniProt Q86UV5)
T3 sequence (whole entry): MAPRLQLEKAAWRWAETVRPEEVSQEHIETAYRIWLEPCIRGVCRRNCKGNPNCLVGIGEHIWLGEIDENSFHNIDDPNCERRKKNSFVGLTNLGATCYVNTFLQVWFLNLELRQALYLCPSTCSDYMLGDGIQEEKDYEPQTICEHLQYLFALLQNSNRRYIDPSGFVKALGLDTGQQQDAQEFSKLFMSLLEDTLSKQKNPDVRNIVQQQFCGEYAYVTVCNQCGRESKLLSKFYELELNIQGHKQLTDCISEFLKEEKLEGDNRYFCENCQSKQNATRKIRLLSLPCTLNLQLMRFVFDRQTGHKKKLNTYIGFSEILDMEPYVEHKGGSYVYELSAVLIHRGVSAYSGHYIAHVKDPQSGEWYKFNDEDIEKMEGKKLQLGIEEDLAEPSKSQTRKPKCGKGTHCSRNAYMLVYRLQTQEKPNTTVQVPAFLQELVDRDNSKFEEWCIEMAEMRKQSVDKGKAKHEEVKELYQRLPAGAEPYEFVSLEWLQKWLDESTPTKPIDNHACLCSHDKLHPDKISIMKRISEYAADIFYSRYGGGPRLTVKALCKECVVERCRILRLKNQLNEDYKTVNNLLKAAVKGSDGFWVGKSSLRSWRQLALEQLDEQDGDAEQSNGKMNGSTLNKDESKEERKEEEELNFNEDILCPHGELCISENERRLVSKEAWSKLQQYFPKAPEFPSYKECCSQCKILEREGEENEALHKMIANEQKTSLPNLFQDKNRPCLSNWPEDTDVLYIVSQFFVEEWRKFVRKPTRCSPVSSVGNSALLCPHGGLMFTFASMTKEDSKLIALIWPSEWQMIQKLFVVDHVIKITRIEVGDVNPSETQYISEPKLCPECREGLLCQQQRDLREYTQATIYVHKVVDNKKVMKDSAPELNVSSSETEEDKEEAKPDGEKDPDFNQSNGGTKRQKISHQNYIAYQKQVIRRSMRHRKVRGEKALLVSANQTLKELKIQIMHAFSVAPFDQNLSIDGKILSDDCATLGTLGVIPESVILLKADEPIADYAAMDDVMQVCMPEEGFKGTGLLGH
Procedure, shortened: as §1

USP5 = molecular target: T4, USP5 (UniProt P45974)
T4 sequence (whole entry): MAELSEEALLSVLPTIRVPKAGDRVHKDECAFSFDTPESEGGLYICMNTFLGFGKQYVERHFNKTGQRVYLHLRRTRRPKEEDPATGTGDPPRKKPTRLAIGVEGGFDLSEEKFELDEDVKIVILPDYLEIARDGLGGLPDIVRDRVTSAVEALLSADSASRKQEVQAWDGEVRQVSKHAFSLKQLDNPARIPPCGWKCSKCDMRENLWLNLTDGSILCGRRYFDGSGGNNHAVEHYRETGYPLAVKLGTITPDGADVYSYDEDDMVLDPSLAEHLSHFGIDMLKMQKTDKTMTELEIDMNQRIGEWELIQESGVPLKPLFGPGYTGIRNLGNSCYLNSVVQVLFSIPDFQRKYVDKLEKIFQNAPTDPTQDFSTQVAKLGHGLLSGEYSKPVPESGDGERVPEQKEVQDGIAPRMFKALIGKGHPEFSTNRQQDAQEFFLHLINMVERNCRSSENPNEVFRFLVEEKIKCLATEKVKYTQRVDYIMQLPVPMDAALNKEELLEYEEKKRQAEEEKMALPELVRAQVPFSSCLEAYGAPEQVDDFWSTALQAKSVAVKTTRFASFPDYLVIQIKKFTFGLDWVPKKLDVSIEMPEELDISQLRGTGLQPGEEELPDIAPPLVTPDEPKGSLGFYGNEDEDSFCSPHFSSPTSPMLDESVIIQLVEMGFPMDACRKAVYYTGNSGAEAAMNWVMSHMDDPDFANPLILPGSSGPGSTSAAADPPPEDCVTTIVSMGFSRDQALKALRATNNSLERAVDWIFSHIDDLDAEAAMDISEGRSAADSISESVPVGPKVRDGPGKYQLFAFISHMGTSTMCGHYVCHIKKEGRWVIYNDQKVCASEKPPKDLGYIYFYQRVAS
Procedure, shortened: as §1

USP54 = USP54 (UniProt Q70EL1)
Procedure, shortened: as §1

USP7 = USP7 (UniProt Q93009)
Procedure, shortened: as §1

USP8 = molecular target: T5, USP8 (UniProt P40818)
T5 sequence (whole entry): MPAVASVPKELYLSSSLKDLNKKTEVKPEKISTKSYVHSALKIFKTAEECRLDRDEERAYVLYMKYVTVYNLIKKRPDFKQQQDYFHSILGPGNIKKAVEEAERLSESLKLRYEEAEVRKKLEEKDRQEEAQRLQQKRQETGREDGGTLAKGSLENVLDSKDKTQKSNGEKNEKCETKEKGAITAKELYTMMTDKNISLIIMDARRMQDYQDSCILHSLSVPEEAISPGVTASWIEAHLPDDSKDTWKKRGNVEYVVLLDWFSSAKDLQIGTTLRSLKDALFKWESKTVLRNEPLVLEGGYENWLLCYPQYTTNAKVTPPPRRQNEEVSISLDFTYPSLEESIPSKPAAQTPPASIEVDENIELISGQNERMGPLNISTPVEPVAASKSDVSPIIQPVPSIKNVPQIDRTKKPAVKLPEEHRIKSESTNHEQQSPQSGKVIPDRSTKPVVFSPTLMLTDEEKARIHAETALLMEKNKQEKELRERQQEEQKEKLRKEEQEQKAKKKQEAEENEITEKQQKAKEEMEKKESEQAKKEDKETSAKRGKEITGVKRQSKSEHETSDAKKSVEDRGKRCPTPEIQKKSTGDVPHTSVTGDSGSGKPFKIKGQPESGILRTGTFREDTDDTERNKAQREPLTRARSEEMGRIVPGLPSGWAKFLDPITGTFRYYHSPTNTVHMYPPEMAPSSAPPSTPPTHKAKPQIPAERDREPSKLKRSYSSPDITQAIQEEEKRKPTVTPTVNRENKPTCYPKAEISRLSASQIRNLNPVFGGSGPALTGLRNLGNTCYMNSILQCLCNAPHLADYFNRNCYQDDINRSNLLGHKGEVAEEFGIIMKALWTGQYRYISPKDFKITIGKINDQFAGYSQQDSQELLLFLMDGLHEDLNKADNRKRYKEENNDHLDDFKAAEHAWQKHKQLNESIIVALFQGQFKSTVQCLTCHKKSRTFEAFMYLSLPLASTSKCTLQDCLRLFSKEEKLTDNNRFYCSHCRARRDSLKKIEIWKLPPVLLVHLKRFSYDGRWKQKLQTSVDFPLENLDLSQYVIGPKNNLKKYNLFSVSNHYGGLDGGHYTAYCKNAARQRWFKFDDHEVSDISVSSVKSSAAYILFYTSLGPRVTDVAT
Procedure, shortened: as §1

USP9X = USP9X (UniProt Q93008)
Procedure, shortened: as §1

UniProt O00487 = molecular target: UniProt O00487
Procedure, shortened: as §1

Measured: log2 ratio of Biotin-Ahx-Ub-VS probe labelling

Chain of UniProt O00487 (O00487 whole entry): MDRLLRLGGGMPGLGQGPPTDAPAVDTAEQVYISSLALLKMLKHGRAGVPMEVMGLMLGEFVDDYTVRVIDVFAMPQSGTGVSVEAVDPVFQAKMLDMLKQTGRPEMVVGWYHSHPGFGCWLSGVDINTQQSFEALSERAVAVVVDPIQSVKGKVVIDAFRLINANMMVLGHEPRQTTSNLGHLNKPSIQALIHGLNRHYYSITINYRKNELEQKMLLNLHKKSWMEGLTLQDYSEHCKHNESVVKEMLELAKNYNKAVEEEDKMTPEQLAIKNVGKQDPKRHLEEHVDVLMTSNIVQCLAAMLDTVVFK
Chain of USP46 (P62068 whole entry): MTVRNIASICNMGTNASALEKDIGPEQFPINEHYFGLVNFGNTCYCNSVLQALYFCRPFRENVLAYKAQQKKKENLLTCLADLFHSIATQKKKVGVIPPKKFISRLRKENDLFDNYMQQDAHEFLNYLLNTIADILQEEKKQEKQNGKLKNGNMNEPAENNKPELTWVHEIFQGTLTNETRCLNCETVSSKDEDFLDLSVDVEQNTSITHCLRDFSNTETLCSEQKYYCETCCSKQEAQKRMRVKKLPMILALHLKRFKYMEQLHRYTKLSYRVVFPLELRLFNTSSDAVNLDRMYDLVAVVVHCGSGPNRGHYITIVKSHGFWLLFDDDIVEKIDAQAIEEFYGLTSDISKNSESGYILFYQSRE
Chain of USP54 (Q70EL1 whole entry): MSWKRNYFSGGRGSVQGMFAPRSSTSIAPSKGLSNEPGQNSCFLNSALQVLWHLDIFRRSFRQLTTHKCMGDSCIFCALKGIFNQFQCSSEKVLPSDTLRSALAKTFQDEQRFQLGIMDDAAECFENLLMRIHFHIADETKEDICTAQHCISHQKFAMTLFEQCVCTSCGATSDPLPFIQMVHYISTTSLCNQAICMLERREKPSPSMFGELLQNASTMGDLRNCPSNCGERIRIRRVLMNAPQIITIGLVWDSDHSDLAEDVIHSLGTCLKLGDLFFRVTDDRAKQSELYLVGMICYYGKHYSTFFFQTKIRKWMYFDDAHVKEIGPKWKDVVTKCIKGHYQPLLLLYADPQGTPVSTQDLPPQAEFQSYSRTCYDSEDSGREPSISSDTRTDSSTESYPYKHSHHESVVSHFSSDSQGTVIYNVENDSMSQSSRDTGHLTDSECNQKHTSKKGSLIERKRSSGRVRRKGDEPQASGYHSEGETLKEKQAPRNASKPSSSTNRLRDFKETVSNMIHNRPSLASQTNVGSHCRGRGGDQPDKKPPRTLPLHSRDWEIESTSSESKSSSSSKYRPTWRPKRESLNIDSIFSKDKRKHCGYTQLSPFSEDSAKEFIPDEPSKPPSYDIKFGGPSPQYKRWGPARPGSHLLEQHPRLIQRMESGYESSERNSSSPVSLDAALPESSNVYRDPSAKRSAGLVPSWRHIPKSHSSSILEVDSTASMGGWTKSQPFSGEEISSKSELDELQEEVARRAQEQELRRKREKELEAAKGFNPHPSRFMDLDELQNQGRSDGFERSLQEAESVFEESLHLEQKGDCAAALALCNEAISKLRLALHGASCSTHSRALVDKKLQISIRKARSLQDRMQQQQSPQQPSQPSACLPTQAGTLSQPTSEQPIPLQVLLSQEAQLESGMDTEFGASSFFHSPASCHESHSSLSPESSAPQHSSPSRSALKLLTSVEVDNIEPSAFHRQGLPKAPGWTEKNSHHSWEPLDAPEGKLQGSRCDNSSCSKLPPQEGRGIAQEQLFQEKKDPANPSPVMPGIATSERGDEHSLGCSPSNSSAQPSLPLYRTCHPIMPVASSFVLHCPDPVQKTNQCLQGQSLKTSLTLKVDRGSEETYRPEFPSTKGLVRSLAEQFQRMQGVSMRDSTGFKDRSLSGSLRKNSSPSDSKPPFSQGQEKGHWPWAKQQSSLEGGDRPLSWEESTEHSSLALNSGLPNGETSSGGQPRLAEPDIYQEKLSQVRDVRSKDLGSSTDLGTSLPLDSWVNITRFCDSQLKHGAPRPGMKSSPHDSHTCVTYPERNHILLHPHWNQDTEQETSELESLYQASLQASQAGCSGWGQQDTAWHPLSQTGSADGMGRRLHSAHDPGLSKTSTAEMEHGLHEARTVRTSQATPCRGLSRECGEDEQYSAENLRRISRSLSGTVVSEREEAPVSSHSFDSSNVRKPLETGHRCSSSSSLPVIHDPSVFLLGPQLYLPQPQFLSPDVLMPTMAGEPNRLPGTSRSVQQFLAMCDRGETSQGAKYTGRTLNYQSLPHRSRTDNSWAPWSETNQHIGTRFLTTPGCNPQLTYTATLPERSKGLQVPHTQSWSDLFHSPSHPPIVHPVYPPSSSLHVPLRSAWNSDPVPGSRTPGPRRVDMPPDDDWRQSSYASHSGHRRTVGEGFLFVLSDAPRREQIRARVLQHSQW
Chain of USP7 (Q93009 whole entry, looked up): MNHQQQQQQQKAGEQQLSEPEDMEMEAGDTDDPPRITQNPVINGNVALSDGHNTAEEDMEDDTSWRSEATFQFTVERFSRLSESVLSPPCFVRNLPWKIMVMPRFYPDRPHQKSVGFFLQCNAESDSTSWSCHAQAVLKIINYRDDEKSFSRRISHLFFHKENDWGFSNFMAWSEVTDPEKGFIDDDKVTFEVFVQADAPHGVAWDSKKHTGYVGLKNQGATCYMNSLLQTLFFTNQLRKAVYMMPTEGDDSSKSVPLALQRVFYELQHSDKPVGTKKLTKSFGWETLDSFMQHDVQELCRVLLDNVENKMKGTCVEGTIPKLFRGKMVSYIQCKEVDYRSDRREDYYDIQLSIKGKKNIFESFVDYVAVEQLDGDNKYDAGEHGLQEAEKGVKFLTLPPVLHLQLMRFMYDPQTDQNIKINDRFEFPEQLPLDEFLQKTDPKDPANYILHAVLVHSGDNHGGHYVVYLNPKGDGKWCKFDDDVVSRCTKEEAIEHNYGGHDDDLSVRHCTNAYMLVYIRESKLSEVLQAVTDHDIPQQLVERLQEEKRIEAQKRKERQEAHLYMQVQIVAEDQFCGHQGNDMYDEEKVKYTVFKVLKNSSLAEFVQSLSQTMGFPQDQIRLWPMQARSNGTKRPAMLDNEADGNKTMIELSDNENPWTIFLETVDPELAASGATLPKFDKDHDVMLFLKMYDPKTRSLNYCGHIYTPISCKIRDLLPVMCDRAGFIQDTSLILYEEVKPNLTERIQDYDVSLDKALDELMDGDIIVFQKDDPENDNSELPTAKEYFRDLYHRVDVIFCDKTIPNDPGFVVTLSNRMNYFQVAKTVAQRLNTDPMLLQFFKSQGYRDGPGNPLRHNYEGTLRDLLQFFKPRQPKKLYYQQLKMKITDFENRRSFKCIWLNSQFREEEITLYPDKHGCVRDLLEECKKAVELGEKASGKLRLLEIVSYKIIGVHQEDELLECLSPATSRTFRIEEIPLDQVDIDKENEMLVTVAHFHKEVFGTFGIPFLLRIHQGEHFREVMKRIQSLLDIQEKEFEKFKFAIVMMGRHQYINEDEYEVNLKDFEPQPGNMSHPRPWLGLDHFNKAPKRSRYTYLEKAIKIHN

CC(=O)C1CCCCN1C(=O)CCl (stereo not given)
inactive: USP42 0.359 | USP46 0.0148 | USP47 -0.0598 | USP48 -0.362 | USP5 -0.139 | USP54 0.498 | USP7 -0.172 | USP8 0.076 | USP9X -0.034 | UniProt O00487 -0.0675
